Source: PubChem
Shown are actives, neighbours in structure and some others; about 1.8% of the full set was active somewhere.
RGS4 inhibitor – blocks human RGS4-accelerated GTP hydrolysis; Potency, µM (top dose mostly 114 µM), without a hit: at the highest dose activity change, negative = inhibition, actives largely listed as inhibitors; P49798; Transcreener GDP fluorescence polarization, RGS4-accelerated GTP hydrolysis; actives 0.039% (n = 390,000); AID 504845; note: potency is the fitted concentration of half-maximal effect; % is set by controls: 0 for no effect and ±100 for the full control effect; nearly all actives have a fitted effect of over 75% in size
Target sequence (P49798 whole entry, looked up): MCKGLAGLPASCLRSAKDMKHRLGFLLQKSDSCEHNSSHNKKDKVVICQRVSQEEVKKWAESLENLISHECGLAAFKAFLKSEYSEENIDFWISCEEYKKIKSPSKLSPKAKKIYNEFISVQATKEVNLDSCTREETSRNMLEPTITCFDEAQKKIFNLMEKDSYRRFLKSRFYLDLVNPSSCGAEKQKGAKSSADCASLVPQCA
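MLSMR compounds (23 nl, pin-transferred) preincubated 10 min at room temperature with a 500nM (2x) first reagent, then RGS4 at 900nM (2x) plus Transcreener GDP mix added; fluorescence polarization (620/688 nm) read before and after 90 min at 30 °C.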
GLP-1R agonist – GLP-1 receptor (human) agonism; P43220; HEK293 GLP-1R CRE-luciferase, luminescence, 4-6 h; cells express a hypersensitive GLP-1R form; Potency, µM (titrated, usually from 45.6 µM), for the others: top-dose activation, most hits filed as activators; actives 0.007% (n = 380,000); AID 624172; note: potency is the fitted concentration of half-maximal effect; % of control where 0% means no effect
Target sequence (P43220 whole entry, looked up): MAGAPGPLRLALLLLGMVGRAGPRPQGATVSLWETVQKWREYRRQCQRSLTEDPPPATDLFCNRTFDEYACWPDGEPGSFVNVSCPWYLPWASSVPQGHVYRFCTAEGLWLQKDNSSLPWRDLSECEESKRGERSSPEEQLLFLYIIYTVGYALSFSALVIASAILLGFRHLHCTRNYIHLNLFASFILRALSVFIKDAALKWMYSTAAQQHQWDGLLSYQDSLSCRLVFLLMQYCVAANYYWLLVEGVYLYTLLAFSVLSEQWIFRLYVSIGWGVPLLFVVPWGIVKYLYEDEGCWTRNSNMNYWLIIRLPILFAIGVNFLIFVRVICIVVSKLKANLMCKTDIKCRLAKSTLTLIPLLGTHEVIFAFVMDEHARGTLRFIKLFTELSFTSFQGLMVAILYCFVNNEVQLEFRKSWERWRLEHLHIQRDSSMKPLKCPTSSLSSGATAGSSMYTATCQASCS
HEK293 tox – cytotoxicity in counter-screen for GLP-1R inverse agonists; HEK293 cAMP-luciferase reporter cells, luminescence, 24 h; Potency, µM (highest dose often 38.3 µM), for inactives: top-dose activity change, negative = inhibition, actives largely listed as inhibitors; actives 0.13% (n = 410,000); AID 624418;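 note: loss of luciferase light is scored as toxicity; potency is the fitted concentration of half-maximal effect; % is set by controls: 0 for no effect and ±100 for the full control effect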
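Seeding density was 200 cells/uL; after overnight-length (12 h) culture, 23 nL compounds went on for 24 h at 37 °C. Readout used a luciferase detection reagent, luminescence taken after 12 min at room temperature.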
GLP-1R inv ag – GLP-1 receptor (human) inverse agonism. P43220. HEK293 GLP-1R CRE-luciferase, luminescence, 24 h; GLP-1R form is constitutively active. Potency, µM (titrated, usually from 38.3 µM), for the others: at the top dose activity change, negative = inhibition, most hits filed as inhibitors. actives 1.6% (n = 410,000); note: potency is the fitted concentration of half-maximal effect; % is set by controls: 0 for no effect and ±100 for the full control effect; nearly all actives have a fitted effect of over 55% in size
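GLP-1R inverse agonism mode: basal reporter luminescence in engineered HEK293 cells measured after one day of compound exposure at 37 deg C, with a 12 min room-temperature detection step.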
PTHR1 ag – activates the human parathyroid hormone receptor PTHR1 | Potency, µM (doses to about 115 µM), inactives show at the top dose activation, usual class: activators | actives 0.075% (n = 410,000) | HEK293 GP2 PTHR1 cells, GloSensor cAMP luminescence, 1 h; note: potency is the fitted concentration of half-maximal effect; nearly all actives have a fitted effect of over 55% in size
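HEK-293-derived GP2 cells expressing PTHR1 and a GloSensor cAMP reporter, 3,000/well, plated overnight, given luciferin plus IBMX (each 0.5 mM as added) for 1 h at 37 °C, then compound for 1 h at 37 °C. Luminescence was read after 15 min at room temperature.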
GCN5L2 inh-1 – GCN5L2 (KAT2A) acetyltransferase inhibition; Potency, µM (highest dose often 58.9 µM), without a hit: top-dose activity change, negative = inhibition, hits mostly inhibitors; Q92830; GCN5L2 HAT assay, ThioGlo1 CoA-SH fluorescence; actives 0.21% (n = 390,000); AID 504327; note: potency is the fitted concentration of half-maximal effect; % is set by controls: 0 for no effect and ±100 for the full control effect
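GCN5L2 (20 nM) in 50mM HEPES pH 7.5, 0.1mM EDTA, 0.01% Tween-20 preincubated 15 min with compounds at room temperature. Reaction started with H3(1-25) 75uM, acetyl-CoA 70uM, ThioGlo1 50uM; CoA-thiol fluorescence (Ex340/Em540) read at 0 and 20 min.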
GCN5L2 inh-2 – human KAT2A HAT inhibition, hit confirmation; shares compounds with GCN5L2 inh-1; GCN5L2 HAT, ThioGlo1 CoA fluorescence, 20 min; Potency, µM, actives largely listed as inhibitors; actives 70% (n = 140); AID 588347
An asterisk follows results filed as active; i = inactive; ? = inconclusive; . = not tested or not shown; [ ] = dose if it differs, or a comment. Calls come from the whole dose curve; as a rule, active = well fitted curve in the direction sought with a large enough effect; inconclusive = small, poorly fitted or top-dose-only effect, or another doubt; inactive = no such curve, though single readings can be large; an effect the other way counts as inactive or inconclusive.

SMILES | RGS4 inhibitor | GLP-1R agonist | HEK293 tox | GLP-1R inv ag | PTHR1 ag | GCN5L2 inh-1 | GCN5L2 inh-2
O=C(O)c1cc(-c2ccc(-c3c(-c4ccc5c(c4)OCO5)noc3-c3ccsc3)cc2)nc2ccccc12 | -26.1% | 14.4% | 8.4% | 31.0% | -57.9% | 20µM* | 16.2*
Cc1cc(C)n2c(Nc3cccc(C(F)(F)F)c3)c(-c3ccsc3)nc2n1 | -1.4% | . | -15.0% | ? | i | -7.6% | .
CC1=NOC(=O)/C1=C\c1ccc(-c2ccc(Cl)c(C(=O)O)c2)o1 | ? | 4.1% | 19.1% | 4.2% | i | 31.6µM* | 12.9*
Cc1ccc(S(=O)(=O)N2[C@@H](c3ccc(Br)cc3)C(C(=O)O)=CC[C@H]2c2ccc(Cl)c(Cl)c2)cc1 | -15.2% | -5.0% | -14.4% | ? | i | 28.2µM* | 12.9*
O=C1ON=C(c2ccc(Cl)cc2)/C1=C/c1ccc(O)cc1 | ? | -4.6% | 5.5% | 1.5% | -49.7% | ? | 25.7*
O=C(COC(=O)c1c2c(nc3ccccc13)/C(=C/c1ccco1)CC2)NC1CCCC1 | ? | -0.5% | 459.9% | ? | -6.4% | 12.6µM* | 7.25*
COc1cc(/C=C(/C#N)c2nc3ccccc3[nH]2)ccc1OCC(=O)Nc1ccccc1C(C)C | -19.6% | 5.8% | 4.5% | ? | -1.4% | ? | ?
COc1ccc([C@H]2N[C@]3(CCCN(Cc4ccc(C(F)(F)F)cc4)C3=O)[C@H]3C(=O)N(Cc4ccccc4)C(=O)[C@@H]23)cc1 | . | -1.9% | -20.2% | ? | -16.5% | . | .
Cc1cc(N2C(=O)C(O)=C(C(=O)c3cc4ccccc4o3)C2c2cccc(Br)c2)no1 (stereo not given) | -34.7% | -1.7% | 15.2% | -46.5% | -28.0% | ? | ?
CCC(C)Sc1ccc(-c2nc3ccc(C)cn3c2NC2CCCCC2)cc1 (stereo not given) | -2.4% | 5.3% | 2.3% | 0.6% | -11.3% | 20µM* | ?
O=C(NCC(c1cccnc1)N1CCN(Cc2ccccc2)CC1)C(=O)Nc1ccc(Cl)cc1 (stereo not given) | 2.7% | . | -7.4% | -29.0% | -82.2% | -10.2% | .
CC1=NOC(=O)/C1=C\c1ccc(-c2cccc(Cl)c2)o1 | ? | -34.5% | ? | 0.0% | -46.2% | ? | ?
O=C1NC[C@@H](CCCCN2C[C@H](Cc3ccc(O)cc3)N(CCc3ccccc3)C(=O)C2=O)N(CCc2ccc(O)cc2)C1=O | . | 3.0% | 1.5% | 1.5% | -5.5% | . | .
Cn1c(SCC(=O)c2ccc(-c3ccccc3)cc2)nnc1-c1ccco1 | -16.8% | -11.2% | 9.8% | 2.2% | -22.8%[57.5 µM] | 28.2µM* | ?
CN(C(=O)COC(=O)CNC(=O)c1sc2ccccc2c1Cl)c1ccccc1 | -9.7% | -0.5% | -0.7% | 1.4% | -22.2% | -9.6% | .
O=S(=O)(c1cccs1)N1CN(Cc2ccccc2)c2nc3ccccc3nc21 | 2.2% | 0.0% | -1.1% | ? | -15.5%[57.5 µM] | -14.2% | .
COc1ccc(NC(=S)NCc2ccco2)c(OC)c1 | 39.6% | -13.5% | 18.9% | 26.9% | i | -1.8% | .
CC(Oc1ccc2ccc(=O)oc2c1)C(=O)NCC1CCC(C(=O)O)CC1 (stereo not given) | -32.7% | 7.8% | -0.3% | 15.7% | -11.4% | -2.6% | .
O=C(NC1CCCCC1)C1c2ccccc2OCC(=O)N1CCc1c[nH]c2ccccc12 (stereo not given) | . | -2.3% | -12.6% | -8.7% | ? | . | .
O=[N+]([O-])c1cc2c(cc1Br)-c1ccccc1C2 | . | 0.3% | 3.9% | 0.0% | -23.1% | . | .
Cc1ccc([C@H]2C(C(=O)O)=CC[C@@H](c3ccc(Cl)cc3)N2S(=O)(=O)c2ccc(C)cc2)cc1 | -16.4% | -1.4% | -2.9% | ? | i | 14.1µM* | ?
CCOc1ccc(-n2c(C)cc(/C=C3/C(=N)N4C(=NC3=O)SN=C4S(C)(=O)=O)c2C)cc1 | ? | 4.3% | 6.4% | -24.1% | -42.5% | 31.6µM* | ?
CCCCCCN1C[C@H](n2cc(-c3ccc(F)cc3)nn2)[C@@H](O)C[C@@H]1c1ccccc1 | . | -3.3% | 2.7% | -19.1% | -14.7% | . | .
CC(=O)c1ccc(NC(=O)c2ccc(-c3nc(COc4ccc(C)cc4)c(C)o3)cc2)cc1 | 15.2% | . | 6.8% | 0.5% | -62.9% | -4.7% | .
O=[N+]([O-])C(=C1Nc2ccccc2N1)C(Cl)=C(Cl)Cl | ? | 2.8% | 0.0% | 8.7% | -54.9% | 35.5µM* | 22.9*
SMILES | RGS4 inhibitor | GLP-1R agonist | HEK293 tox | GLP-1R inv ag | PTHR1 ag | GCN5L2 inh-1 | GCN5L2 inh-2
O=C(NCCCCCCNC(=O)OCc1ccccc1)OCc1ccccc1 | 16.8% | -0.8% | -0.3% | 17.5% | -14.6% | . | .
OC(CN1CCCC1)Cn1ccc2ccccc21 (stereo not given) | -7.6% | -0.1% | 23.3% | 9.0% | 3.9% | -17.2% | .
COc1ccc2c(c1)OC(C)(C)C(c1ccccc1)C2c1ccc(OCCN2CCCC2)cc1 (stereo not given) | . | -7.9% | . | . | . | -12.0% | .
CCOC(=O)c1sc(NC(=O)CSc2nnc(Cc3ccccc3)o2)c(C#N)c1C | ? | -13.9% | -1.4% | 15.7% | i | ? | 10.2*
COc1cccc2c1NC(C(=O)O)C1CC=CC21 (stereo not given) | ? | -11.7% | 14.4% | 15.6% | -15.0% | 11.2µM* | ?
COc1ccc(CCn2c(O)cc3nn(-c4nc5ccccc5s4)c(=O)c-3c2C)cc1 | ? | 0.0% | -5.8% | 10.8% | -14.6% | 25.1µM* | ?
CC1CCN(S(=O)C23CC4CC(CC(C4)C2)C3)CC1 (stereo not given) | -4.6% | 9.8% | 4.7% | ? | -18.7% | 6.3% | .
CCOc1cc(OCC)cc(C(=O)NCCN2CCC(n3c(=O)[nH]c4ccccc43)CC2)c1 | . | 2.0% | 2.0% | -10.8% | i | . | .
O=C(CSc1nc2ccccc2s1)Nc1cc(C(=O)O)cc(C(=O)O)c1 | ? | -6.5% | -8.5% | 6.7% | -16.9% | 20µM* | ?
CN(c1ccccc1)c1ccc(/C=C(\CCC(=O)O)c2nc3ccccc3s2)cc1[N+](=O)[O-] | ? | -11.1% | -26.9% | ? | -1.1% | ? | 20.4*
COc1ccc(NC(=O)CC2C(=O)N(C)C(=S)N2Cc2cccs2)cc1 (stereo not given) | -8.1% | 3.8% | 2.3% | ? | -18.4% | -0.6% | .
CC1=NOC(=O)/C1=C\c1ccc(-c2ccccc2Br)o1 | -131.5% | -4.2% | 3.0% | ? | -38.9% | 12.6µM* | 11.5*
